# Measurements taken from ChEMBL document CHEMBL1157539, “Thousands of chemical starting points for antimalarial lead identification” (Nature, 2010).
# What was measured:
# Format in all cases: functional
# Plasmodium falciparum [1] = experiment: GSK_TCMDC: Inhibition of Plasmodium falciparum 3D7 in whole red blood cells, using parasite LDH activity as an index of growth. Test compounds present at 2uM
# Plasmodium falciparum [2] = experiment: GSK_TCMDC: Inhibition of Plasmodium falciparum Dd2 in whole red blood cells, using parasite LDH activity as an index of growth. Test compounds present at 2uM
# HepG2 = experiment: GSK_TCMDC: Percent inhibition of human HepG2 cell line. Test compounds present at 10uM.
SMILES,Inhibition (Plasmodium falciparum [1]),Inhibition (Plasmodium falciparum [2]),Inhibition (HepG2)
COc1ccc2ncc(F)c(CCN3CC(O)C(CNCc4ccccc4)C3)c2n1.Cl (stereo not drawn),89%,22%,19%
CCCc1cc(=O)[nH]c(-n2nc(C)cc2NC(=O)c2cc3ccccc3o2)n1,90%,63%,39%
COc1cccc(-c2cc(C(=O)Nc3ccc4[nH]c(-c5ccccc5)nc4c3)[nH]n2)c1.O=C(O)C(F)(F)F,100%,65%,68%
Cc1cccc2nc(-c3ccc(-c4cccc(NC(=O)Nc5ccc(Cl)cc5)c4)s3)[nH]c12,100%,52%,25%
Cc1ccc(NC(=O)c2cccc(CN3CCCN(Cc4cccc(O)c4)CC3)c2)cc1.O=C(O)C(F)(F)F,82%,3%,22%
COC(=O)c1cc(/C(C)=N/Nc2nc3ccccc3[nH]2)ccc1O,100%,75%,9%
CCNc1cc(C)nc(Nc2ccc(NC(=O)c3ccco3)cc2)n1,95%,32%,24%
COc1cc(N)c(Cl)cc1C(=O)NCC1CCN(c2nc(C)cc(C)n2)CC1,96%,95%,0%
CCOC(=O)CCCc1cc(NC2CCN(C)CC2)nc(Nc2ccc(OC)cc2)n1,99%,17%,41%
Cc1ccccc1CNc1noc(-c2c(-c3ccccc3)noc2C)n1,94%,70%,0%
NC1CCCN(Cc2ccc(-c3cccc(-c4nc5ccccc5[nH]4)c3)cc2)C1.O=C(O)C(F)(F)F (stereo not drawn),95%,26%,26%
